Consider nine molecules from PubChem BioAssay (Tox21).

SMILES strings stand for the structures. Where “and” joins values, the source holds several entries; their conditions need not be identical. Identical values can stand only once. Results filed as inconclusive are left out. The source holds several records for some structures; these can differ, active in one and inactive in another. Calls of active or inactive are those of the source. Unless noted, calls follow the shape of the dose curve; as a rule, active = well fitted curve in the direction sought with a large enough effect in the repeat runs; inconclusive = weak or mixed curves; inactive = no such curve, though single readings can be large; an effect the other way counts as inactive or inconclusive.

A short description of assay [1]: qHTS assay to identify small molecule agonists of the peroxisome proliferator-activated receptor delta (PPARd) signaling pathway - cell viability counter screen (AID 743211). Also: nearly all actives have a fitted effect of over 55% in size. Also: potency is read from the fitted curve at half-maximal effect. The method, boiled down: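 Viability of GeneBLAzer PPARd UAS-bla HEK293H cells was assessed after 17 h compound incubation at 37C, using CellTiter-Glo reagent added after the reporter read and luminescence recorded 30 min later.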
(In general: In qHTS, concentration-response curves come from the screen itself.)

Assay [2] concerns the target Bile acid receptor (Homo sapiens) (UniProt Q96RI1). Nature of the assay: qHTS assay to identify small molecule agonists of the farnesoid-X-receptor (FXR) signaling pathway (AID 743220; active = well fitted activation curve with a large enough effect in the signal ratio in the repeat runs, not every such curve was filed as active; the % refers to the signal ratio). The method, boiled down: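 Beta-lactamase reporter under UAS control in GeneBLAzer FXR HEK 293T cells (5000/well) measured with LiveBLAzer FRET substrate after 2 h at room temperature. Compound exposure lasted 16 h at 37C.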

A short description of assay [3]: qHTS assay to identify small molecule antagonists of the vitamin D receptor (VDR) signaling pathway - cell viability counter screen (AID 743225). Also: nearly all actives have a fitted effect of over 50% in size. Also: potency is read from the fitted curve at half-maximal effect. The essentials: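 Cells (VDR-UAS-bla HEK 293T) are plated, rested 4 h at 37C, dosed with compound and 3 nM final 1-alpha,25-dihydroxy vitamin D3, and incubated 16 h. Viability is taken from CellTiter-Glo luminescence in the reporter wells.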

The nature of assay [4]: qHTS assay to identify small molecule agonists of the NFkB signaling pathway - cell viability counter screen (AID 1159515; calls by dose curve; also: nearly all actives have a fitted effect of over 55% in size; also: potency is read from the fitted curve at half-maximal effect). The essentials:
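Using the same wells as the NFkB reporter read, ME-180 NFkB-bla cells given compounds for 5 hr were assessed for viability via CellTiter-Glo, with luminescence taken after a 30 min room-temperature incubation.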

Assay [5] is described as follows: qHTS assay to identify small molecule antagonists of the retinoid-related orphan receptor gamma (ROR-gamma) signaling pathway - cell viability counter screen (AID 1159520). Also: nearly all actives have a fitted effect of over 50% in size. Also: potency is read from the fitted curve at half-maximal effect. The method, boiled down:
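Tet-on ROR gamma CHO cells (1,000/well) were plated 4 hr, given compounds in DMSO for 2 hr at 37 C, then induced with 1 uM final doxycycline for 16 hr. Viability was read as ATP by CellTiter-Glo luminescence after 30 min.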

Assay [6] has as its target Nuclear receptor ROR-gamma (Homo sapiens) (UniProt P51449). Nature of the assay: qHTS assay to identify small molecule antagonists of the retinoid-related orphan receptor gamma (ROR-gamma) signaling pathway (AID 1159521; also: nearly all actives have a fitted effect of over 50% in size; also: potency is read from the fitted curve at half-maximal effect). The essentials:
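RORγ antagonism is scored from reduced reporter luminescence in Tet-on CHO cells. Induction used 1 uM final doxycycline hyclate for 16 h at 37 C, following a 2 h compound exposure.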

Assay [7] is described as follows: qHTS assay to identify small molecule agonists of the AP-1 signaling pathway - cell viability counter screen (AID 1159525; calls by dose curve; also: nearly all actives have a fitted effect of over 55% in size; also: potency is read from the fitted curve at half-maximal effect). The essentials:
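ME-180 AP-1-bla, 2500 cells/well, Opti-MEM + 0.5% dialyzed FBS; overnight 37 °C; cpd 15-pt titration, 5 h 37 °C; CellTiter-Glo 30 min RT; luminescence read; normalised to TOAB and DMSO controls.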

The target in assay [8] is Peroxisome proliferator-activated receptor delta (Homo sapiens) (UniProt Q03181). The assay is described as follows: qHTS assay to identify small molecule agonists of the peroxisome proliferator-activated receptor delta (PPARd) signaling pathway (AID 743212; calls by dose curve). The essentials: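 GeneBLAzer PPARd UAS-bla HEK293H cells (beta-lactamase reporter under UAS control), plated and rested 5 h at 37 C, then exposed to compounds in DMSO at 37 C; LiveBLAzer B/G FRET substrate added, 2 h room temperature, fluorescence read.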
Chain of Peroxisome proliferator-activated receptor delta (Homo sapiens) (Q03181 whole entry, looked up): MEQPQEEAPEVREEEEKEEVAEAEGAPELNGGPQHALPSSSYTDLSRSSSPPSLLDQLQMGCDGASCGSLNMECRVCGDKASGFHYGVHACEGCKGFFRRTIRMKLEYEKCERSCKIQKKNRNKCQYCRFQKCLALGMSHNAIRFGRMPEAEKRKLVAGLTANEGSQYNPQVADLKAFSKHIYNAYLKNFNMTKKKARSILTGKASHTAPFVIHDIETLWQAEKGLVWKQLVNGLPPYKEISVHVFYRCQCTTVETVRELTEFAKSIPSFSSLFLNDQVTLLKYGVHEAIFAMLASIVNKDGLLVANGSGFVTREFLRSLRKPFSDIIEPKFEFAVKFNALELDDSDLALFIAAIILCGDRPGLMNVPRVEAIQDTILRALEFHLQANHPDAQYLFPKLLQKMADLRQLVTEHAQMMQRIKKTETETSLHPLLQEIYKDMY

A short description of assay [9]: qHTS assay to identify small molecule antagonists of the peroxisome proliferator-activated receptor delta (PPARd) signaling pathway - cell viability counter screen (AID 743213). Also: nearly all actives have a fitted effect of over 50% in size. Also: potency is read from the fitted curve at half-maximal effect. The essentials:
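Agonist-stimulated (L165041, 300 nM final) HEK293H PPARd UAS-bla cells are exposed to compounds for 17 h at 37 C, and ATP-based luminescence (CellTiter-Glo) from the same wells reports cytotoxicity.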

The target of assay [10] is Peroxisome proliferator-activated receptor delta (Homo sapiens) (UniProt Q03181). Nature of the assay: qHTS assay to identify small molecule antagonists of the peroxisome proliferator-activated receptor delta (PPARd) signaling pathway (AID 743215; active = well fitted inhibition curve with a large enough effect in the signal ratio in the repeat runs, not every such curve was filed as active; the % refers to the signal ratio; also: series mostly up to about 62 µM). The method, boiled down:
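HEK293H UAS-bla, PPARd; agonist L165041 300 nM final with cpd in DMSO; 37 C 17 h; FRET substrate, RT 2 h; fluorescence intensity.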

Assay [11] can be described thus: qHTS assay to identify small molecule agonists of the farnesoid-X-receptor (FXR) signaling pathway - cell viability counter screen (AID 743218). Also: nearly all actives have a fitted effect of over 45% in size. Also: potency is read from the fitted curve at half-maximal effect. The method, boiled down: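 Parallel cytotoxicity test: compound-treated (16 h, 37 C) HEK 293T FXR-bla reporter cells were lysed with CellTiter-Glo and luminescence recorded.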
Assay [12] is described as follows: qHTS assay to identify small molecule antagonists of the farnesoid-X-receptor (FXR) signaling pathway - cell viability counter screen (AID 743221; active = well fitted cell-killing curve with a large enough effect in the repeat runs, not every such curve was filed as active; also: nearly all actives have a fitted effect of over 50% in size; also: potency is read from the fitted curve at half-maximal effect). The method, boiled down: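 Quantitative HTS of the Tox21 10K library run in parallel with the beta-lactamase reporter read. HEK 293T cells carrying a UAS-driven bla reporter got compound and 50 uM CDCA (final) for 16 h; ATP-based luminescence followed.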

Assay [13] addresses Vitamin D3 receptor (Homo sapiens) (UniProt P11473). The assay is described as follows: qHTS assay to identify small molecule agonists of the vitamin D receptor (VDR) signaling pathway (AID 743222; calls by dose curve). The essentials:
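In VDR-bla cells, compound-induced beta-lactamase expression is quantified by FRET substrate fluorescence. Treatment lasts 16 h at 37C; substrate develops 2 h at room temperature.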

The target is the same in assay [14]. Nature of the assay: qHTS assay to identify small molecule antagonists of the vitamin D receptor (VDR) signaling pathway (AID 743223; active = well fitted inhibition curve with a large enough effect in the signal ratio in the repeat runs, not every such curve was filed as active; the % refers to the signal ratio). The method, boiled down:
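Fluorescence from LiveBLAzer B/G FRET substrate, read after 2 h at room temperature, reflects beta-lactamase reporter activity in VDR-bla cells treated 16 h at 37C with compounds and agonist 1alpha,25-dihydroxyvitamin D3 (3 nM final).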

Assay [15] in a line: qHTS assay to identify small molecule agonists of the vitamin D receptor (VDR) signaling pathway - cell viability counter screen (AID 743224). Also: nearly all actives have a fitted effect of over 50% in size. Also: potency is read from the fitted curve at half-maximal effect. The method, boiled down:
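Plated VDR-bla cells (4 h, 37C) received compound, incubated 16 h, then LiveBLAzer substrate 2 h RT; CellTiter-Glo added afterwards, luminescence read at 30 min.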

Assay [16] deals with Retinoic acid receptor RXR-alpha (Homo sapiens) (UniProt P19793). The assay is described as follows: qHTS assay to identify small molecule agonists of the RXR signaling pathway (AID 1159527; calls by dose curve; also: nearly all actives have a fitted effect of over 35% in size). The method, boiled down: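 qHTS of the Tox21 10K library in GeneBLAzer RXR-alpha HEK 293T cells carrying a beta-lactamase reporter […]; 16 hr treatment, 9-cis retinoic acid as agonist control, FRET read-out.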
Chain of Retinoic acid receptor RXR-alpha (Homo sapiens) (P19793 whole entry, looked up): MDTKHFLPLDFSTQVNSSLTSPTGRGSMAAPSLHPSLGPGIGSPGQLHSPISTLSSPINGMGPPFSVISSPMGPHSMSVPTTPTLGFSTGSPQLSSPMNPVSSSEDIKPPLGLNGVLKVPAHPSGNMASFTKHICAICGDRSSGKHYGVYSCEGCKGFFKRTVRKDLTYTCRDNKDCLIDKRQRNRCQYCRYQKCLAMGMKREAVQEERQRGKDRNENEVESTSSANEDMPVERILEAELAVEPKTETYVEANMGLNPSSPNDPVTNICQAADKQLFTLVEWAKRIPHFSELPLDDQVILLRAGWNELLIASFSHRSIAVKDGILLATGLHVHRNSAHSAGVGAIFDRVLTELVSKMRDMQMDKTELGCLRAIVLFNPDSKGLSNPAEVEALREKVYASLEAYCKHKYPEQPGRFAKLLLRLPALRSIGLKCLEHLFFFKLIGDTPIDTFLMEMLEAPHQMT

Assay [17] addresses Bile acid receptor (Homo sapiens) (UniProt Q96RI1). The assay is described as follows: qHTS assay to identify small molecule antagonists of the farnesoid-X-receptor (FXR) signaling pathway (AID 743217; active = well fitted inhibition curve with a large enough effect in the signal ratio in the repeat runs, not every such curve was filed as active; the % refers to the signal ratio). The essentials: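 GeneBLAzer FXR-UAS-bla HEK 293T, CDCA-stimulated (50 uM final). Compound treatment 16 h, 37 °C. Detection: beta-lactamase cleavage of B/G FRET substrate, fluorescence.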

A short description of assay [18]: qHTS assay to identify small molecule agonists of the AP-1 signaling pathway (AID 1159526; calls by dose curve).
The nature of assay [19]: qHTS assay to identify small molecule agonists of the endoplasmic reticulum stress response signaling pathway - cell viability counter screen (AID 1159517; calls by dose curve). The essentials: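 Luminescence readout: CellTiter-Glo, 30 min RT, same wells as the ESRE-bla reporter read. HeLa ESRE-bla, 1,500 cells/well, o/n 37 C; cpd 5 hr 37 C/5% CO2.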

Chain of Bile acid receptor (Homo sapiens) (Q96RI1 whole entry, looked up): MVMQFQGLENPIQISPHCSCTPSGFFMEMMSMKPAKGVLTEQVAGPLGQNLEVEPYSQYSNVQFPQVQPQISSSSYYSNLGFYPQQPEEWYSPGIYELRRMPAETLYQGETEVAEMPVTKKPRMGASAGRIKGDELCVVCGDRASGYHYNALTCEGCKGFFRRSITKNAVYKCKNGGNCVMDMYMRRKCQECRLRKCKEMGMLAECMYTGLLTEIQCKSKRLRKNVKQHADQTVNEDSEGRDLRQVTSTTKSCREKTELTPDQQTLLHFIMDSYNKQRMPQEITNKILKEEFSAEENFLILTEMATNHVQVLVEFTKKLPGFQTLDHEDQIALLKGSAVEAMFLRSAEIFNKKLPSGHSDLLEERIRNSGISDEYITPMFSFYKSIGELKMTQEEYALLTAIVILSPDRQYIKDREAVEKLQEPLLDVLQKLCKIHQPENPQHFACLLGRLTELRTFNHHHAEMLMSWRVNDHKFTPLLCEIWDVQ
Chain of Vitamin D3 receptor (Homo sapiens) (P11473 whole entry, looked up): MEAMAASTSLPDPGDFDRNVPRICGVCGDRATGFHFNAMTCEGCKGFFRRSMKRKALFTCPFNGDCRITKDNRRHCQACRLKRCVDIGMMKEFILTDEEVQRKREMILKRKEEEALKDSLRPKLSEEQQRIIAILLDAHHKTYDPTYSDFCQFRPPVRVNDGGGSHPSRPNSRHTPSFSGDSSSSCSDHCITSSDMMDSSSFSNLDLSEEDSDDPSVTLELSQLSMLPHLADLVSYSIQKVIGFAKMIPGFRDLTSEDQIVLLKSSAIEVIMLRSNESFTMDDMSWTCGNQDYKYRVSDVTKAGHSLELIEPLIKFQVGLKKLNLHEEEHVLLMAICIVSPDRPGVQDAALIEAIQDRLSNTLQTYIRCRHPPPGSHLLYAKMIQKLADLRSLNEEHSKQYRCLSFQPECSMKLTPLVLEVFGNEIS

Regarding `CC(C)C1CCC(Cc2ccc(Cl)cc2)C1(O)Cn1cncn1` (stereo unspecified), the Potency is 54.4 µM (active) in [1]; 48.5 µM (active) in assay [3]; 54.4 µM (active) in [4]; 60.5 µM (active) in assay [5]; 30.3 µM (active) in assay [6]; 48.5 µM (active) in assay [7]. The outcome in assay [2] was inactive.

Regarding `Clc1ccc(C(c2ccc(Cl)cc2)C(Cl)(Cl)Cl)cc1`, the Potency is 49.3 µM (active) and 38.9 µM (active) in assay [1]; 55.3 µM (active) and 43.6 µM (active) and inactive in [15]; 55.3 µM (active) in assay [4]; 61.6 µM (active) in [6]; 34.9 µM (active) and 38.9 µM (active) in [7]. The Potency entry in [8], in [9], in [10], in assay [11], in assay [12] and in assay [13] was “inactive” throughout. Moreover, the Potency result in [14] and in assay [3] was “inactive” each time. Also, the molecule was classed as inactive in assay [2].

Take `CCOCn1c(-c2ccc(Cl)cc2)c(C#N)c(Br)c1C(F)(F)F`: the Potency in [1] is 19.5 µM (active); in [9], 30.9 µM (active); in assay [11], 12.3 µM (active); in [12], 27.5 µM (active); in [15] it was 3.47 µM (active); in assay [3], 4.9 µM (active). The Potency in [6] was 0.686 µM (active). The Potency entry in assay [4] and in [7] was “inactive” throughout.

With `CCOP(=S)(OCC)OC(Cl)C(Cl)(Cl)Cl` (stereo unspecified), the Potency result in [8], in assay [10], in [11], in [12], in assay [13] and in assay [15] was “inactive” throughout. The Potency entry in [3], in [4], in assay [6] and in [7] was “inactive” in each case. The molecule was called inactive in [16].

With `CCN(CC)C(=S)[S-].CCN(CC)C(=S)[S-].[Zn+2]`, the Potency in [1] is 0.545 µM (active); in assay [9], 0.433 µM (active); in assay [11], 3.44 µM (active); in [12] it was 6.86 µM (active); in assay [15], 0.217 µM (active); in [3] it was 3.06 µM (active). The Potency is 12.2 µM (active) in assay [4], 5.4 µM (active) in assay [5], 0.856 µM (active) in [6] and 12.2 µM (active) in assay [7].

Consider `Oc1c(Br)c(Br)c(Br)c(Br)c1Br`, for which the molecule was called inactive in assay [2]. Moreover, the Potency entry in assay [4], in [5] and in assay [7] was “inactive” each time. In addition, the Potency in [6] is 24.5 µM (active).

With `O=c1ssc(Cl)c1Cl`, the Potency in assay [1] is 49 µM (active); in assay [15], 43.6 µM (active); in assay [4], 27.5 µM (active); in assay [5], 15.4 µM (active); in assay [6], 17.2 µM (active). Besides, the Potency entry in assay [17], in assay [12] and in [13] was “inactive” throughout. Moreover, the outcome in [2] was inactive.

For the molecule `CCOC(=O)OC1=C(c2cc(C)ccc2C)C(=O)NC12CCC(OC)CC2` (stereo unspecified), the Potency result in [1], in assay [8], in assay [9], in assay [17], in assay [11] and in assay [12] was “inactive” each time. Further, the Potency entry in assay [13], in assay [15], in [3], in [4], in assay [5] and in assay [6] was “inactive” throughout. The Potency result in [7] and in assay [18] was “inactive” each time. For the same molecule, the call in [2] was inactive.

Turning to `O=S(=O)(c1ccc(Cl)cc1)c1ccc(Cl)cc1`, the Potency entry in assay [12], in [13], in [3], in [4], in [19] and in [7] was “inactive” each time.
